Shown are actives, neighbours in structure and some others; about 1.2% of the full set was active somewhere.
miR122 inh: blocks miR-122 activity in Huh7 sensor cells | Huh7 miR-122 Renilla luciferase sensor, 48 h; neutral wells = 0, positive control = 100 | activation (reporter increase), % at 12.5 µM | hit rate 0.3% among 340,000;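 active = mean replicate activation score at least 90 and every replicate individually at or above 90; inconclusive = only one of the two criteria met; inactive = neither criterion met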;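 also: higher luciferase means less miR-122 activity so hits act as miR-122 inhibitors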
PglD inh: inhibitors of Campylobacter jejuni PglD acetyltransferase; purified PglD enzyme, DTNB colorimetric CoA detection; inhibition, % at 12.5 µM; hit rate 0.098% among 360,000; in the data active = inhibition above about 16%, passing the limit was not always enough; inconclusive = no clear call, values can overlap the other calls
NSD2 inh: blocks human histone methyltransferase NSD2; hit rate 0.54% among 310,000; NSD2 peptide methylation, AlphaScreen, 120 min; inhibition, % at 12.5 µM; in the data active = inhibition above about 50%
C2C12 statin: protects C2C12 myotubes from simvastatin toxicity; ATP luminescence, 48 h; scaled: DMSO 0, geranylgeraniol control 100; rescue of ATP level, % at 7.49 µM; hit rate 0.78% among 330,000;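 active = mean ATP rescue above about 67%, or every replicate alone reaching that limit, limit read from the data, passing the limit was not always enough; inconclusive = no clear call, values can overlap the other calls; inactive = mean under the limit and some replicate under it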;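 also: myotubes were challenged with 10 µM simvastatin during compound exposure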
Alpha artifact: AlphaScreen assay artifact in NSD2 counter-screen; shares compounds with NSD2 inh; AC35, µM (titrated, usually from 10 µM), for inactives: at the top dose activity change, negative = signal loss; AID 1053174; AlphaScreen artifact counterscreen, preloaded methylated H4 peptide; hit rate 9.4% among 1,500; call rule not given here
* hit, by the source's call; [ ] = another dose, or the depositor's remark.

For CC(C)CC(=O)NC(=S)Nc1ccc(S(=O)(=O)NC(C)(C)C)cc1 the results were NSD2 inh 2.
`CCn1c(C)cc2c(c1=O)C(c1ccncc1)C(C#N)=C(N)O2` (configuration not stated) gave miR122 inh -14, PglD inh 7, NSD2 inh 0 and C2C12 statin 23.
For COc1cc(C(=O)c2nccc3cc(OC)c(OC)cc23)c([N+](=O)[O-])cc1OC the results were NSD2 inh 54* and Alpha artifact -9%.
For Cc1ccc(-c2sc(-c3ccccc3)nc2CC(=O)Nc2ccccc2F)cc1 the results were miR122 inh 1, PglD inh -10, NSD2 inh -3 and C2C12 statin -6.
Screening COC1=CC(=O)c2c(ccc3ncnc(N)c23)C1=O returned miR122 inh -3, NSD2 inh 122* and Alpha artifact 3%.
`COc1ccc(S(=O)(=O)N(C)C[C@H]2OCCCC[C@@H](C)Oc3ccc(NS(=O)(=O)c4ccc(F)cc4)cc3C(=O)N([C@@H](C)CO)C[C@H]2C)cc1` gave miR122 inh -8[16.7 µM], PglD inh 0 and C2C12 statin 13.
Screening CC1=NOC(=O)/C1=C\c1ccc(-c2ccc(Br)cc2)o1 returned NSD2 inh 69* and Alpha artifact 0%.
For CC(=O)N(C)C[C@H]1Oc2cc(-c3cccnc3)ccc2S(=O)(=O)N([C@@H](C)CO)C[C@H]1C the results were miR122 inh -17[16.7 µM], PglD inh 3 and C2C12 statin -22.
For CC(C)NC(=O)N[C@H]1CC[C@H](CCN)O[C@H]1CO the results were miR122 inh 1[16.7 µM], PglD inh -7 and C2C12 statin 0.
`CCc1ccc(NC(=S)Nc2cccc3cnccc23)cc1` gave miR122 inh 2, PglD inh -2, NSD2 inh 98*, C2C12 statin 10 and Alpha artifact 0%.
OC(c1ccc(OCc2ccccc2)cc1)c1nnc(-c2ccccc2)o1 (configuration not stated) was read as miR122 inh 0, PglD inh -1 and NSD2 inh 2.
For COc1ccc(Cl)cc1NS(=O)(=O)c1ccc(OC)c(OC)c1 the results were miR122 inh 36, PglD inh -2, NSD2 inh -2 and C2C12 statin 1.
Screening COc1ccc(OCCSc2nnc(CCNC(=O)c3ccc(Cl)c(Cl)c3)n2C)cc1 returned NSD2 inh 59* and Alpha artifact 1%.
Screening O=C1N/C(=C\c2ccc(O)cc2)C(=O)c2ccccc21 returned miR122 inh 0, PglD inh -5, NSD2 inh 1 and C2C12 statin inconclusive.
Clc1ccc2c(NCCNC3CCCCC3)ccnc2c1 was read as miR122 inh -3, PglD inh 0 and C2C12 statin -122.
Screening Cc1ccc(NC(=O)CC2SC3=NCCN3C2=O)cc1 (configuration not stated) returned miR122 inh 6, PglD inh -2, NSD2 inh -4 and C2C12 statin -2.
CN1CCN(c2ccc(NC(=O)COc3ccc4ccccc4c3)cc2)CC1 was read as miR122 inh -14, PglD inh 0, NSD2 inh 125*, C2C12 statin -1 and Alpha artifact -1%.
For Cc1nn(-c2ccccn2)c2c1C(=O)C(Br)CC2 (configuration not stated) the results were miR122 inh -4, PglD inh -1, NSD2 inh 100*, C2C12 statin 5 and Alpha artifact -1%.
For C[C@@H]1CCCCO[C@@H](CN(C)CC2CCCCC2)[C@@H](C)CN([C@H](C)CO)C(=O)c2cc(NS(=O)(=O)c3cn(C)cn3)ccc2O1 the results were miR122 inh 8[16.7 µM], PglD inh -2 and C2C12 statin 17.
`COCCn1c(C)cc(C(=O)COC(=O)c2ccccc2Br)c1C` gave miR122 inh -3, PglD inh 2, NSD2 inh 5 and C2C12 statin 6.
`C[C@@H]1CN([C@@H](C)CO)C(=O)c2cccc(NC(=O)c3ccncc3)c2O[C@@H]1CN(C)CC1CCCCC1` gave miR122 inh -1[16.7 µM], PglD inh 0 and C2C12 statin -7.
`CC(C)(C)c1[nH]nc2c1C(C1C=CCCC1)C(C#N)=C(N)O2` (configuration not stated) gave miR122 inh 1, PglD inh 0, NSD2 inh 127*, C2C12 statin 3 and Alpha artifact -6%.
`C=CC[n+]1c(-c2ccc(Cl)cc2Cl)csc1Nc1c(C)n(C)n(-c2ccccc2)c1=O` gave miR122 inh -22, PglD inh -2, NSD2 inh 51*, C2C12 statin 19 and Alpha artifact -14%.
Cc1[nH]c(=O)[nH]c1C(=O)CCCCC(=O)O was read as miR122 inh -3, PglD inh 9, NSD2 inh 130*, C2C12 statin 1 and Alpha artifact -5%.
Screening O=C(C[C@H]1CC[C@@H]2[C@H](COC[C@@H](O)CN2S(=O)(=O)c2ccc(Cl)cc2)O1)N[C@H]1CCN(Cc2ccccc2)C1 returned miR122 inh 11[16.7 µM], PglD inh 0 and C2C12 statin 5.
Cn1c(NNC(=O)c2c(F)cccc2F)cc(=O)n(C)c1=O was read as NSD2 inh 62* and Alpha artifact -4%.
For COc1ccc(-c2nnc(-c3cc4ccccc4oc3=O)o2)cc1 the results were miR122 inh 6, PglD inh 2 and C2C12 statin 13.
C[C@@H]1CN([C@@H](C)CO)C(=O)c2cc(NC(=O)Cc3cn(C)c4ccccc34)ccc2O[C@H]1CN(C)C was read as miR122 inh 6[16.7 µM], PglD inh -6 and C2C12 statin 4.

Screening results (PubChem)
